Source: the supplement of paper PMC13380429
A number with no mark means an inactive call.

System: Vero E6 infected with SARS-CoV-2
Assay: inhibition of SARS-CoV-2 cytopathic effect; higher = more antiviral protection, active = above 15
Conditions: 48 h

| Structure (SMILES) | inhibition of SARS-CoV-2 cytopathic effect (1 nM) | inhibition of SARS-CoV-2 cytopathic effect (8.33 nM) | inhibition of SARS-CoV-2 cytopathic effect (100 nM) | inhibition of SARS-CoV-2 cytopathic effect (833.33 nM) | inhibition of SARS-CoV-2 cytopathic effect (10000 nM) |
| --- | --- | --- | --- | --- | --- |
| CC(C)CN(C[C@@H](O)[C@H](Cc1ccccc1)NC(=O)O[C@H]1CCOC1)S(=O)(=O)c1ccc(N)cc1 [amprenavir] | -0.22% | 1.43% | -0.29% | -1.76% | -0.72% |
| NCCCC[C@H](NC(=O)[C@@H](Cc1cc(Br)c(O)c(Br)c1)NC(=O)N1CCC(N2Cc3ccccc3NC2=O)CC1)C(=O)N1CCN(c2ccncc2)CC1 | 0.88% | 0.87% | 2.08% | -1.34% | 0.72% |
| CC(C)NCC(O)COc1ccc(COCCOC(C)C)cc1 (stereo not given) [bisoprolol] | -5.27% | -2.6% | -2.42% | -3.57% | -3.25% |
| CCN1CCN(Cc2ccc(C(=O)Nc3ccc(C)c(Oc4ccc5c(c4)CC(=O)N5)c3)cc2C(F)(F)F)CC1 | -1.15% | -1.24% | 1.47% | 3.18% | 56% (active) |
| CN(C)c1cc(CNCC(C)(C)C)c(O)c2c1C[C@H]1C[C@H]3[C@H](N(C)C)C(O)=C(C(N)=O)C(=O)[C@@]3(O)C(O)=C1C2=O [omadacycline] | -0.66% | 0.51% | 1.58% | -0.64% | -1.14% |
| Cc1ccc(O)c(N=Nc2ccccc2)n1 | -2.81% | -4.41% | -3.53% | 0.01% | 3.77% |
| CCOC(=O)[C@H](CCc1ccccc1)N[C@@H](C)C(=O)N1Cc2ccccc2C[C@H]1C(=O)O [quinapril] | 1.54% | 1.58% | 0.68% | 2.09% | 4.29% |
| Cc1cc(C(=O)NOCCO)c(Nc2ccc(I)cc2F)n(C)c1=O | -2.17% | -8.75% | -12% | -15.5% | -16.9% |
| COc1ccc(S(=O)(=O)Nc2cccnc2Nc2ccc(O)cc2)cc1 | 1.18% | 4.25% | 1.28% | 0.22% | 1.62% |
| COc1cc(N2CCOCC2)ccc1Nc1ncc(Cl)c(Nc2ccccc2NS(C)(=O)=O)n1 | 0.93% | 2.59% | 2.32% | -2.21% | -13.2% |
| CCCN1CCC[C@@H]2Cc3nc(N)ncc3C[C@H]21 [quinelorane] | 0.91% | -0.4% | 0.8% | -1.2% | -1.06% |
| CCN[C@H]1C[C@H](C)S(=O)(=O)c2sc(S(N)(=O)=O)cc21 [dorzolamide] | -0.7% | -3.23% | -4.56% | -1.92% | -1.06% |
| Cn1c(NC[C@@H](N)Cc2ccccc2)nc(-c2ccncc2)c(-c2ccc3ccccc3c2)c1=O | -0.22% | 0.05% | -0.08% | 2.09% | 32.9% (active) |
| N#CC(=C(/N)Sc1ccccc1N)/C(C#N)=C(/N)Sc1ccccc1N | -0.64% | 0.76% | 2.1% | -3.9% | -8.7% |
| Cc1ccc(C(=O)Cn2c3c(sc2=N)CCCC3)cc1 [pifithrin-alpha] | -1.05% | -0.83% | -1.23% | -1.09% | -2.47% |
| O=C(O)c1cc(N2N=C(C(F)(F)F)/C(=C/c3ccc(-c4ccccc4)o3)C2=O)ccc1Cl | 0.12% | 1.11% | 0.66% | 0.57% | 3.69% |
| COC(=O)Nc1ccc(-c2nc(N3CCOCC3)c3cnn(C4CCN(C(=O)OC)CC4)c3n2)cc1 | 1.39% | 1.76% | 4.01% | 0.99% | 2.63% |
| CCC1(C)CC(=O)NC(=O)C1 [bemegride] | -1.73% | -2.18% | -2.05% | 1.29% | -2.8% |
| Nc1nc(Nc2ccccc2)nc2c1ncn2[C@@H]1O[C@H](CO)[C@@H](O)[C@H]1O | 2.4% | 4.07% | 1.9% | 1.06% | -2.77% |
| COc1cc2c(cc1-c1c(C)noc1C)ncc1[nH]c(=O)n([C@H](C)c3ccccn3)c12 | -7.87% | -7.32% | -3.13% | 1.38% | -8.07% |
| CN(C(=O)c1c(O)c2ccccc2n(C)c1=O)c1ccccc1 [roquinimex] | -4.01% | 0.29% | 2.85% | -0.21% | 0% |
| CCCCCCCCCCC(C)(C)C(=O)Nc1c(OC)cc(OC)cc1OC | 0.52% | 6.1% | 5.14% | 0.51% | 0.93% |
| O=C(Nc1ccccc1F)N[C@H]1N=C(c2ccccc2)c2ccccc2NC1=O | 0.66% | 0.41% | -0.15% | -1.67% | -0.49% |
| O=C1NCC2(CCN(CCc3ccccc3)CC2)O1 [fenspiride] | -2.77% | -1.55% | 2.18% | 0.71% | 0.43% |
